Activity calls are given as the source filed them.

A short description of experiment [1]: small molecules captured by biotinylated probe aFSTL3 – biochemical, small-molecule microarray, fluorescence 635/667, stem cell growth factor project, primary screen (AID 1064).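 Note: measures binding of the biotinylated anti-FSTL3 antibody to printed compounds.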 Conditions: higher = more signal.
Experiment [2] is described as follows: binders from COS7 lysate, DM2A8 probe, primary screen, torsin A project, cell lysate, small-molecule microarray, fluorescence 635/667 (AID 1065). Conditions: higher = more signal, COS7 lysate expressing mutant human TOR1A.
Experiment [3] is described as follows: small molecules captured by biotinylated probe aFGF2 – biochemical, small-molecule microarray, fluorescence 635/667, stem cell growth factor project, primary screen (AID 1067).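 Note: measures binding of biotinylated aFGF2 protein to printed compounds on slides; z-score merges feature fluorescence and signal-to-noise across triplicate slides.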 Conditions: higher = more signal.
Experiment [4] in a line: small molecules captured by biotinylated probe aFGF10 – biochemical, small-molecule microarray, fluorescence 635/667, stem cell growth factor project, primary screen (AID 1071).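 Note: score merges 667 nm spot intensity and signal to noise from triplicate slides.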 Conditions: higher = more signal.
Experiment [5] addresses Neurogenic locus notch homolog protein 2 (Homo sapiens) (UniProt Q04721). Nature of the experiment: small molecules binding Notch2 protein – biochemical, small-molecule microarray, 635 nm fluorescence, stem cell growth factors, primary screen (AID 1073). Conditions: higher = more signal.
The target in experiment [6] is Pro-neuregulin-1, membrane-bound isoform (Homo sapiens) (UniProt Q02297). Nature of the experiment: small molecules binding neuregulin-1 protein – biochemical, small-molecule microarray, fluorescence 635/667, psychiatric disease protein project, primary screen (AID 1075).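 Note: score combines 667 nm spot fluorescence with signal to noise.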 Conditions: NRG1 binding, 635 nm fluorescence, higher = more signal.
The test system of experiment [7] is Neuregulin-1 EGF-like domain. Nature of the experiment: small molecules binding NRG1 EGF domain – biochemical, small-molecule microarray, 635 nm fluorescence, primary screen (AID 1081).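 Note: binding of the protein to compounds printed on small-molecule microarray slides.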 Conditions: higher = more signal.
The nature of experiment [8]: FRG1 expression reporter modulators in myotubes – cell-based, C2C12 myotubes, firefly/Renilla luciferase, luminescence, FRG1 inhibition for FSHD, primary screen (AID 1084). Conditions: FRG1 promoter luciferase, higher = more signal, called active from +8 up or from −8 down.
Experiment [9] is described as follows: small molecules captured by biotinylated probe aFST – biochemical, small-molecule microarray, fluorescence 635/667, stem cell growth factor project, primary screen (AID 1086).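 Note: score merges 667 nm fluorescence with signal-to-noise of each printed compound spot.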 Conditions: higher = more signal.
Experiment [10] can be described thus: binders of probe aHhip on microarray, primary screen, stem cell growth factor project, biochemical, small-molecule microarray, fluorescence 635/667 (AID 1087).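 Note: score merges spot fluorescence at 667nm with spot signal to noise ratio.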 Conditions: higher = more signal.
Experiment [11] relates to PRMT1 (protein arginine N-methyltransferase 1). As to the kind of experiment: small molecules binding arginine methyltransferase PRMT1 – biochemical, small-molecule microarray, 635 nm fluorescence, primary screen (AID 1088).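 Note: binding of Prmt1 protein to compounds spotted on small-molecule microarray slides.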 Conditions: higher = more signal.
Experiment [12] in a line: growth effects on S. cerevisiae YJM789 – YJM789 clinical isolate, OD600, 24 h, basal, primary screen (AID 1089).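 Note: growth of clinical yeast isolate S. cerevisiae YJM 789 seeded 1000 cells per well; test concentration not given here.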 Conditions: higher = more signal, called active from +8 up or from −8 down.
The nature of experiment [13]: S. pombe growth modifiers, basal conditions – strain 972, OD600, 24 h, no modulator, primary screen (AID 1090).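 Note: basal condition with compound alone and no growth modifier present; test concentration not given here.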 Conditions: S. pombe 972 growth, higher = more signal, called active from +8 up or from −8 down.
Experiment [14] is described as follows: budding yeast growth modifiers under rapamycin – strain BY4716, OD600, 96 h, primary screen (AID 1091). Note: test concentration not given here. Conditions: S. cerevisiae BY4716 + rapamycin, higher = more signal, called active from +8 up or from −8 down.
Experiment [15] has as its target Torsin-1A-interacting protein 2 (Homo sapiens) (UniProt Q8NFQ8). As to the kind of experiment: small molecules binding lysate-expressed LULL1 – cell lysate, human LULL1 lysate, 635/667 nm fluorescence, primary screen (AID 1092).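 Note: score merges per-feature 667 nm fluorescence with signal-to-noise.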 Conditions: small-molecule microarray, hLULL1 lysate binding, 635 nm fluorescence; higher = more signal.
A short description of experiment [16]: optical density change of DRC41 E. coli – strain DRC41, OD650, 24 h, E. coli filamentation project, primary screen (AID 1093).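 Note: MC1000 strain lacking acrAB efflux and sulA so SOS filamentation is blocked; test concentration not given here.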 Conditions: E. coli DRC41 growth, higher = more signal, called active from +8 up or from −8 down.
Experiment [17] can be described thus: probe aLefty2 binding to arrayed compounds – biochemical, biotinylated probe, 635/667 nm fluorescence, primary screen (AID 1094).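 Note: score merges spot fluorescence near 667 nm with spot signal-to-noise ratio.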 Conditions: small-molecule microarray, higher = more signal.
Experiment [18] concerns Noggin (protein binding on small-molecule microarray). As to the kind of experiment: small molecules binding Noggin protein – biochemical, 635/667 nm fluorescence, primary screen (AID 1095).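 Note: score merges 667 nm feature fluorescence with signal to noise over triplicate slides.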 Conditions: 635 nm fluorescence, higher = more signal.
The target in experiment [19] is Neurogenic locus notch homolog protein 3 (Homo sapiens) (UniProt Q9UM47). As to the kind of experiment: small molecules binding NOTCH3 protein – biochemical, 635/667 nm fluorescence, primary screen (AID 1096). Conditions: small-molecule microarray, 635 nm fluorescence, higher = more signal.
Experiment [20] is described as follows: probe aEGFR binding to arrayed compounds – biochemical, biotinylated probe, 635/667 nm fluorescence, primary screen (AID 1097).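 Note: probe is a biotinylated anti-EGFR antibody binding compounds printed on slides; score combines fluorescence near 667 nm and signal to noise of each spot.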 Conditions: small-molecule microarray, higher = more signal.

Pro-neuregulin-1, membrane-bound isoform (Homo sapiens), sequence (Q02297 whole entry, looked up, the tested form may be a part, canonical isoform): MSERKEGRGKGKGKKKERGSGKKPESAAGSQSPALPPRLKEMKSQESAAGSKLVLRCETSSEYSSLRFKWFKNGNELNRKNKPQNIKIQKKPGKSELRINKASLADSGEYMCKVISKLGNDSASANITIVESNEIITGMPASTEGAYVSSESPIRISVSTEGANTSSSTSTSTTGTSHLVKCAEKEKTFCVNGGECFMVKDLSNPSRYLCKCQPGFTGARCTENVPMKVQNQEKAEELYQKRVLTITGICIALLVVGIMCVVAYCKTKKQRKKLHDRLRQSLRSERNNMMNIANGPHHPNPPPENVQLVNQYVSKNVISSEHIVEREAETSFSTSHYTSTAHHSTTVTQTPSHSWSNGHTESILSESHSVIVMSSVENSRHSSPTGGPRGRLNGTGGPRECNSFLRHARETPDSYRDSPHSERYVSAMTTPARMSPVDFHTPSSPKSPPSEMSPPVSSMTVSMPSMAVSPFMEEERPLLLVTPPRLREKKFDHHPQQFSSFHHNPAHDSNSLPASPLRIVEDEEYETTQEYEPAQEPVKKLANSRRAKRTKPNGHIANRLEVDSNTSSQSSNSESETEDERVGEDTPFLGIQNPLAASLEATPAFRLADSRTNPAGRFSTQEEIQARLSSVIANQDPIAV
Neurogenic locus notch homolog protein 3 (Homo sapiens), sequence (Q9UM47 whole entry, looked up): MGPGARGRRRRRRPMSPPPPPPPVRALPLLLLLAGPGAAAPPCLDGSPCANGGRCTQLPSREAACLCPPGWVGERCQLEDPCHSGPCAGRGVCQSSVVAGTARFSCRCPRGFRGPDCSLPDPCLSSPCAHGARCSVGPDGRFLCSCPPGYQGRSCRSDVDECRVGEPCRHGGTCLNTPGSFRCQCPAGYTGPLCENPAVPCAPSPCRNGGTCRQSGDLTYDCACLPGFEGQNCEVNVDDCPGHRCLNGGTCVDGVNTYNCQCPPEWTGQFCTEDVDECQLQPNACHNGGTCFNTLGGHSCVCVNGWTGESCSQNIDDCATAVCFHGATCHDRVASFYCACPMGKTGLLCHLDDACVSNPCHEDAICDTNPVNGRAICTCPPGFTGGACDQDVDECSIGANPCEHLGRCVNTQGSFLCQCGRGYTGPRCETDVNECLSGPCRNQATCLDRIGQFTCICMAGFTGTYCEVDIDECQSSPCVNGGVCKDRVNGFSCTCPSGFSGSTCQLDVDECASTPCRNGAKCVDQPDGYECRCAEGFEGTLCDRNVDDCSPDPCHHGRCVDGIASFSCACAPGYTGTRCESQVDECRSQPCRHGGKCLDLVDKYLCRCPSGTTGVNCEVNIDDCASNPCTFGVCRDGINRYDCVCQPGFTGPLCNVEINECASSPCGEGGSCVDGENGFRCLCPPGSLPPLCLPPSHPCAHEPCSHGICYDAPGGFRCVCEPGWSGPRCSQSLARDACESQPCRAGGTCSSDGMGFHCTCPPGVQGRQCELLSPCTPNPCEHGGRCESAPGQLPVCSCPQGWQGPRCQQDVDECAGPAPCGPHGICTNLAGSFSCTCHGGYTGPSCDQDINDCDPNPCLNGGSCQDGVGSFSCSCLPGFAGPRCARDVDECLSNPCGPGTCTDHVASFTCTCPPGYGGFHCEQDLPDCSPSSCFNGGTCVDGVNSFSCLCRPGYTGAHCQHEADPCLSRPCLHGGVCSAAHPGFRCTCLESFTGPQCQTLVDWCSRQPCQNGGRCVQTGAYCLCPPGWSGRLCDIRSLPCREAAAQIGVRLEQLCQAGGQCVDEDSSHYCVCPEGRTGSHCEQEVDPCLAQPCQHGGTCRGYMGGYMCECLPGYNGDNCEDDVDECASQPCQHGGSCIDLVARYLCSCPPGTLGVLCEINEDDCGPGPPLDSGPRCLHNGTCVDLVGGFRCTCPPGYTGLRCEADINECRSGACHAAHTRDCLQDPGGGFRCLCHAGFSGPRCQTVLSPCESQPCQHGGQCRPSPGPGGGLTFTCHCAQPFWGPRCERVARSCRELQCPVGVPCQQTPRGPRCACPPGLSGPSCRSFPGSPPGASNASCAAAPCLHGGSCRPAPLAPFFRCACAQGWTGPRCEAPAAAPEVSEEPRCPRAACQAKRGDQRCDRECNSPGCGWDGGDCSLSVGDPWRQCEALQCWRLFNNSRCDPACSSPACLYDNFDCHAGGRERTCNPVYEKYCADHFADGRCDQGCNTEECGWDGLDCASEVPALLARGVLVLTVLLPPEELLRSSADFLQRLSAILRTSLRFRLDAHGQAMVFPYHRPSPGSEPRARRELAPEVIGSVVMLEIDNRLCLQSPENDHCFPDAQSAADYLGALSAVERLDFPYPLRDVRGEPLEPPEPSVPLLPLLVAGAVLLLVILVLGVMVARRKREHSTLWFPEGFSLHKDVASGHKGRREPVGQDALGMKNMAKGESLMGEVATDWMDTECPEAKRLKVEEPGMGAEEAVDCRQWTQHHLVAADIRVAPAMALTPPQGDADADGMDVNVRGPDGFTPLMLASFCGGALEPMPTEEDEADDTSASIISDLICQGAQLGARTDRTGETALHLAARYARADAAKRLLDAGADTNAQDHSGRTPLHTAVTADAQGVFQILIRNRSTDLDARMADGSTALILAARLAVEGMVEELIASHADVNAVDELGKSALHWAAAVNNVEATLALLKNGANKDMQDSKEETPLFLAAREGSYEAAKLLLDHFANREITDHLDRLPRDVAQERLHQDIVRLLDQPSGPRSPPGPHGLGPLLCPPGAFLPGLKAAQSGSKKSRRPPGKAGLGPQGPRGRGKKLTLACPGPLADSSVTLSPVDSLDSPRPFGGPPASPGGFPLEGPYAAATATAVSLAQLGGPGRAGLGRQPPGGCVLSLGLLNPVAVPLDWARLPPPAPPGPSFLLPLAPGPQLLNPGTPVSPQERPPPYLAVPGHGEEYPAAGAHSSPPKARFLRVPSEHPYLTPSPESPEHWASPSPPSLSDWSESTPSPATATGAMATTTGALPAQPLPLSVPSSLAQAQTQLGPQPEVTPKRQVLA
Torsin-1A-interacting protein 2 (Homo sapiens), sequence (Q8NFQ8 whole entry, looked up): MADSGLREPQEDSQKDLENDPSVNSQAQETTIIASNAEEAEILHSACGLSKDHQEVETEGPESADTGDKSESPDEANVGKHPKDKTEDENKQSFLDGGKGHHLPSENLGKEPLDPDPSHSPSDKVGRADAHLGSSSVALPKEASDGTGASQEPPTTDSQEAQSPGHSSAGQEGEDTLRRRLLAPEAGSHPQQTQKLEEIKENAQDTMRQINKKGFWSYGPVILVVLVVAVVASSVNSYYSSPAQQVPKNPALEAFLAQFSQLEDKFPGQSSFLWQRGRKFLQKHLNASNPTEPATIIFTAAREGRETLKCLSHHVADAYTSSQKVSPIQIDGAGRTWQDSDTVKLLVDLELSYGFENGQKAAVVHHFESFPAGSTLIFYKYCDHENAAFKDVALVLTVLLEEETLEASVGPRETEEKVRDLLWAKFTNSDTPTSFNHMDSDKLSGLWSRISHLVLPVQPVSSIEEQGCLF

With `O=C1N(CCS(=O)(=O)c2ccccc2)Cc2ccccc2[C@@H]2OC(c3ccc(OCCCO)cc3)=N[C@]12CCS(=O)(=O)c1ccccc1`, the composite z-score in experiment [1] stood at 0.215; in experiment [2], 0.675; in experiment [3], 0.115; in experiment [4] it was 0.507; in experiment [5], 1.66; in experiment [6], 1.46. Also, the composite z-score came to 1.39 in experiment [7]; 1.18 in [9]; 0.0053 in experiment [10]; 1.53 in experiment [11]; 3.23 in experiment [15]; 0.338 in experiment [17]. Also, the composite z-score in experiment [18] was found to be 1.06; in experiment [19], 1.02; in experiment [20], 0.266. For the same compound, the z-score was -2.06 (inactive) in experiment [8]; 2.61 (inactive) in experiment [12]; 1.97 (inactive) in [13]; 6.29 (inactive) in experiment [14]; 0.833 (inactive) in experiment [16].
Take `COCCOC(=O)N1C(=O)[C@@]2(c3cc(C#Cc4ccc(OC)cc4)ccc31)[C@H](c1ccc(OCCO)cc1)N1[C@H](c3ccccc3)[C@H](c3ccccc3)OC(=O)[C@H]1[C@@H]2C(=O)Nc1nc2ccccc2s1`: the composite z-score was -0.118 in [1]; 0.247 in [2]; -0.0262 in experiment [3]; 0.39 in experiment [4]; 1.21 in experiment [5]; 0.864 in experiment [6]. Besides, the composite z-score in experiment [7] is 0.718; in experiment [9], -0.0352; in experiment [10] it was 0.0695; in experiment [11], 1.14; in experiment [15], 2.2; in [17], 0.188. Also, the composite z-score in experiment [18] is 0.55; in experiment [19] it was 0.95; in experiment [20] it was -0.0437. The z-score in experiment [8] is 2.99 (inactive); in [12], 1.77 (inactive); in [13] it was 1.43 (inactive); in experiment [14], 1.96 (inactive); in experiment [16], 1.82 (inactive).
As for `COCCCNC(=O)[C@@]1(Sc2ccc(C)cc2)CC(=O)N(C(C)C)[C@@H]1c1ccc(CO)cc1I`, the composite z-score in experiment [1] was 0.438; in experiment [2] it was -0.107; in [3] it was 0.0854; in experiment [4], 0.606; in [5] it was -0.622; in [6], 1.89. Further, the composite z-score is 1.25 in [7]; -0.307 in [9]; -0.0581 in experiment [10]; 1.31 in experiment [11]; 2.53 in [15]; -0.0225 in experiment [17]. Besides, the composite z-score in experiment [18] is -0.926; in experiment [19] it was -0.365; in experiment [20], -0.21. In addition, the z-score in experiment [8] was -1.2 (inactive); in experiment [12], -0.436 (inactive); in [13], -2.98 (inactive); in [14], 0.445 (inactive); in experiment [16], -2.04 (inactive).
`CN1C(=O)[C@@]2(Cc3ccccc3)N=C(c3ccc(OCCCO)cc3)O[C@H]2c2ccccc21`: the composite z-score in [1] was found to be 0.331; in experiment [2] it was 0.295; in experiment [3], 0.0175; in experiment [4], 0.261; in experiment [5] it was 0.921; in experiment [6], 0.501. In addition, the composite z-score was 1.21 in experiment [7]; 0.511 in experiment [9]; -0.156 in experiment [10]; 1.56 in experiment [11]; 2.94 in experiment [15]; 0.109 in experiment [17]. The composite z-score in experiment [18] is 0.955; in experiment [19], 1; in experiment [20] it was -0.0982. Moreover, the z-score in [8] was -2.02 (inactive); in experiment [12] it was -1.28 (inactive); in experiment [13] it was -4.11 (inactive); in experiment [14] it was 0.843 (inactive); in experiment [16], 0.291 (inactive).
Turning to `COCCCNC(=O)[C@@]1(c2ccc([N+](=O)[O-])cc2)CC(=O)N(C(C)C)[C@@H]1c1ccc(CO)cc1`, the composite z-score is 0.135 in experiment [1]; -0.169 in experiment [2]; -0.059 in experiment [3]; -0.0621 in experiment [4]; -0.588 in [5]; -0.714 in [6]. In addition, the composite z-score in experiment [7] was 0.539; in [9] it was 0.116; in [10] it was 0.526; in experiment [11], 0.197; in [15], 0.15; in [17] it was 0.701. Moreover, the composite z-score in [18] is -0.363; in [19], -0.617; in experiment [20], -0.071. In addition, the z-score is 0.195 (inactive) in experiment [8]; -0.411 (inactive) in experiment [12]; -0.46 (inactive) in [13]; -0.363 (inactive) in experiment [14]; 0.409 (inactive) in experiment [16].

The record behind these values is PubChem BioAssay.
